Laboratory results taken from PubChem BioAssay AID1159580 (chemical genetic matrix, 2015).
Values joined by “and” are separate entries in the source; they are usually repeats but may differ in a detail not shown here. Equal values may be shown once. Out of some 5,500 compounds screened, about 2,000 (36%) were called active. Another 18% or so got no clear call; they are omitted. No stated cut-off is given here; in the data, active means normalized growth mostly below about 0.91 (no sharp cut-off); inconclusive means no clear call, values can overlap the other calls; inactive means mostly above about 0.92. The list shows a part of the results.

Experiment: chemical genetic growth profiling, strain panel (AID 1159580);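 further: tested at 20 µM; growth read once vehicle control cultures reached saturation at 30 °C; 1 = growth at the plate median or of vehicle wells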
Conditions: S. cerevisiae deletion strains, growth OD
[1] = locus YBR229C, strain ROT2, stronger effect = lower value
[2] = locus YDL101C, strain DUN1, stronger effect = lower value
[3] = locus YDR150W, strain NUM1, stronger effect = lower value
[4] = locus YHR030C, strain SLT2, stronger effect = lower value
[5] = locus YJR043C, strain POL32, stronger effect = lower value
[6] = locus YJR075W, strain HOC1, stronger effect = lower value
[7] = locus YLR039C, strain RIC1, stronger effect = lower value
[8] = locus YLR262C, strain YPT6, stronger effect = lower value
[9] = locus YMR307W, strain GAS1, stronger effect = lower value
[10] = locus YPL241C, strain CIN2, stronger effect = lower value
[11] = locus YMR263W, strain SAP30, stronger effect = lower value
[12] = locus YPL055C, strain LGE1, stronger effect = lower value

Measured: normalized growth

CC1(C)CC23C(=O)CCC(O)C2(C)CCC13 (stereo not drawn)
inactive: locus YAL021C, strain ccr4, stronger effect = lower value 0.956 | locus YAL026C, strain drs2, stronger effect = lower value 0.989 | locus YAL030W, strain snc1, stronger effect = lower value 0.979 | locus YBL061C, strain skt5, stronger effect = lower value 0.99 | locus YBR009C, strain hhf1, stronger effect = lower value 1.02 | locus YBR021W, strain FUR4, stronger effect = lower value 0.995 | locus YBR023C, strain chs3, stronger effect = lower value 0.993 | locus YBR171W, strain sec66, stronger effect = lower value 0.974 | [1] 1.01 | locus YBR231C, strain swc5, stronger effect = lower value 1.01 | locus YBR279W, strain paf1, stronger effect = lower value 0.987 | locus YCL011C, strain gbp2, stronger effect = lower value 0.979 | locus YCL016C, strain dcc1, stronger effect = lower value 0.967 | locus YCL029C, strain bik1, stronger effect = lower value 1 | locus YCL069W, strain vba3, stronger effect = lower value 0.984 | locus YCR088W, strain abp1, stronger effect = lower value 0.985 | locus YDL005C, strain med2, stronger effect = lower value 0.97 | locus YDL035C, strain GPR1, stronger effect = lower value 1.01 | locus YDL040C, strain nat1, stronger effect = lower value 0.991 | locus YDL074C, strain BRE1, stronger effect = lower value 1.05 | [2] 1.04 | locus YDL185W, strain tfp1, stronger effect = lower value 1.01 | locus YDL192W, strain arf1, stronger effect = lower value 1 | locus YDR001C, strain nth1, stronger effect = lower value 0.986 | locus YDR069C, strain doa4, stronger effect = lower value 0.967 | locus YDR101C, strain arx1, stronger effect = lower value 0.983 | locus YDR137W, strain rgp1, stronger effect = lower value 0.974 | [3] 1 | locus YDR159W, strain sac3, stronger effect = lower value 0.988 | locus YDR162C, strain NBP2, stronger effect = lower value 1.01 | locus YDR195W, strain ref2 0.957 | locus YDR297W, strain sur2, stronger effect = lower value 1.01 | locus YDR318W, strain mcm21, stronger effect = lower value 1 | locus YDR334W, strain swr1, stronger effect = lower value 0.978 | locus YDR335W, strain msn5, stronger effect = lower value 0.989 | locus YDR388W, stronger effect = lower value 1.02 | locus YDR392W, strain spt3, stronger effect = lower value 0.939 | locus YDR502C, strain sam2, stronger effect = lower value 1.03 | locus YEL003W, strain gim4, stronger effect = lower value 0.989 | locus YEL037C, strain rad23, stronger effect = lower value 0.981 | locus YEL061C, strain CIN8 (second series), stronger effect = lower value 0.985 | locus YER015W, strain faa2, stronger effect = lower value 0.989 | locus YER016W, strain bim1, stronger effect = lower value 0.961 | locus YER110C, stronger effect = lower value 1.03 | locus YER111C, strain swi4, stronger effect = lower value 0.971 | locus YER155C, strain BEM2 (second series), stronger effect = lower value 0.985 | locus YER155C, strain BEM2, stronger effect = lower value 1 | locus YER167W, strain BCK2, stronger effect = lower value 0.997 | locus YFR010W, strain ubp6, stronger effect = lower value 1 | locus YGL078C, strain dbp3, stronger effect = lower value 1.02 | locus YGL086W, strain mad1, stronger effect = lower value 1.01 | locus YGL167C, strain pmr1, stronger effect = lower value 0.976 | locus YGL173C, strain kem1, stronger effect = lower value 0.978 | locus YGL227W, strain vid30, stronger effect = lower value 0.983 | locus YGL240W, strain doc1, stronger effect = lower value 1.01 | locus YGL248W, strain PDE1, stronger effect = lower value 1.06 | locus YGL253W, strain hxk2, stronger effect = lower value 0.984 | locus YGR135W, strain pre9, stronger effect = lower value 1.08 | locus YGR252W, strain gcn5, stronger effect = lower value 1.05 | locus YHR013C, strain ard1, stronger effect = lower value 0.952 | locus YHR027C, strain rpn1, stronger effect = lower value 0.987 | [4] 1 and 1.03 | locus YHR079C, strain IRE1 (second series), stronger effect = lower value 1.01 | locus YHR079C, strain IRE1, stronger effect = lower value 1.04 | locus YHR094C, strain hxt1, stronger effect = lower value 1.01 | locus YHR129C, strain ARP1, stronger effect = lower value 1.01 | locus YHR142W, strain chs7, stronger effect = lower value 0.96 | locus YHR200W, strain rpn10, stronger effect = lower value 1.02 | locus YIL066C, strain RNR3, stronger effect = lower value 1.01 | locus YIL073C, strain SPO22, stronger effect = lower value 1.08 | locus YIL125W, strain kgd1, stronger effect = lower value 0.998 | locus YIR030C, strain dcg1, stronger effect = lower value 1.02 | locus YJL092W, strain hpr5, stronger effect = lower value 0.994 | locus YJL095W, strain BCK1 (second series), stronger effect = lower value 0.98 | locus YJL095W, strain BCK1, stronger effect = lower value 1.1 and 1.04 | locus YJL115W, strain asf1, stronger effect = lower value 0.97 | locus YJL129C, strain trk1, stronger effect = lower value 0.955 | locus YJL134W, strain LCB3, stronger effect = lower value 1.01 | locus YJL154C, strain vps35, stronger effect = lower value 0.969 | locus YJL164C, strain tpk1, stronger effect = lower value 0.997 | locus YJL166W, strain qcr8, stronger effect = lower value 1.01 | locus YJL168C, strain set2, stronger effect = lower value 0.996 | locus YJL187C, strain SWE1 (second series), stronger effect = lower value 1.05 | [5] 0.983 | locus YJR066W, strain TOR1, stronger effect = lower value 0.972 | [6] 1.03 | locus YKL009W, strain mrt4, stronger effect = lower value 1.03 | locus YKL068W, stronger effect = lower value 1 | locus YKL085W, strain MDH1 (second series), stronger effect = lower value 1.01 | locus YKL085W, strain MDH1, stronger effect = lower value 1.01 | locus YKL160W, strain elf1, stronger effect = lower value 0.974 | locus YKL190W, strain CNB1, stronger effect = lower value 1.01 | locus YKR001C, strain vps1, stronger effect = lower value 1.04 | locus YKR026C, strain gcn3, stronger effect = lower value 0.99 | locus YKR091W, strain srl3, stronger effect = lower value 0.989 | locus YLL001W, strain dnm1, stronger effect = lower value 0.99 | locus YLL026W, stronger effect = lower value 0.994 | locus YLL041C, strain sdh2, stronger effect = lower value 0.985 | locus YLR027C, strain aat2, stronger effect = lower value 0.992 | [7] 1.13 | locus YLR058C, strain SHM2, stronger effect = lower value 1.03 | locus YLR102C, strain apc9, stronger effect = lower value 1 | locus YLR113W, strain HOG1, stronger effect = lower value 1.03 | locus YLR221C, strain rsa3, stronger effect = lower value 1.01 | locus YLR258W, strain gsy2, stronger effect = lower value 0.984 | locus YLR262C, strain YPT6 (second series), stronger effect = lower value 1.01 | [8] 1.07 | locus YLR268W, strain sec22, stronger effect = lower value 0.995 | locus YLR320W, strain mms22, stronger effect = lower value 0.997 | locus YLR330W, strain CHS5, stronger effect = lower value 1.02 | locus YLR342W, strain FKS1 (second series), stronger effect = lower value 1.01 | locus YLR342W, strain FKS1, stronger effect = lower value 0.977 | locus YLR357W, strain rsc2, stronger effect = lower value 0.956 | locus YLR370C, strain arc18, stronger effect = lower value 0.981 | locus YLR371W, strain rom2, stronger effect = lower value 0.995 | locus YLR384C, strain iki3, stronger effect = lower value 0.952 | locus YLR418C, strain cdc73, stronger effect = lower value 1.05 | locus YML016C, strain PPZ1, stronger effect = lower value 1.02 | locus YML032C, strain rad52, stronger effect = lower value 1.01 | locus YML120C, strain ndi1, stronger effect = lower value 0.984 | locus YML124C, strain tub3, stronger effect = lower value 1 | locus YMR058W, strain fet3, stronger effect = lower value 0.987 | locus YMR078C, strain ctf18, stronger effect = lower value 1.02 | locus YMR125W, strain sto1, stronger effect = lower value 0.986 | locus YMR129W, stronger effect = lower value 0.981 | locus YMR205C, strain PFK2, stronger effect = lower value 0.999 | locus YMR223W, strain ubp8, stronger effect = lower value 1.02 | locus YMR231W, strain pep5, stronger effect = lower value 0.991 | [9] 1.08 | locus YNL067W, strain RPL9B, stronger effect = lower value 1.03 | locus YNL071W, strain lat1, stronger effect = lower value 0.991 | locus YNL183C, strain NPR1, stronger effect = lower value 0.973 | locus YNL209W, strain ssb2, stronger effect = lower value 0.988 | locus YNL233W, strain BNI4, stronger effect = lower value 1.06 | locus YNL248C, strain rpa49, stronger effect = lower value 0.951 | locus YNL250W, strain rad50, stronger effect = lower value 1.02 | locus YNL271C, strain bni1, stronger effect = lower value 0.999 | locus YNL298W, strain CLA4, stronger effect = lower value 1.01 | locus YNL307C, strain MCK1, stronger effect = lower value 1.02 | locus YNL322C, strain KRE1 (second series), stronger effect = lower value 1 | locus YNR049C, strain mso1, stronger effect = lower value 0.972 | locus YNR052C, strain pop2, stronger effect = lower value 1.03 | locus YOL012C, strain htz1 1.22 | locus YOL147C, strain pex11, stronger effect = lower value 1.02 | locus YOR001W, strain rrp6, stronger effect = lower value 1.02 | locus YOR061W, strain CKA2, stronger effect = lower value 1.01 | locus YOR069W, strain VPS5, stronger effect = lower value 1.01 | locus YOR070C, strain gyp1, stronger effect = lower value 0.987 | locus YOR080W, strain dia2, stronger effect = lower value 0.981 | locus YOR083W, strain WHI5, stronger effect = lower value 0.979 | locus YOR106W, strain vam3, stronger effect = lower value 0.962 | locus YOR136W, strain idh2, stronger effect = lower value 1.01 | locus YOR144C, strain elg1, stronger effect = lower value 1.01 | locus YOR184W, strain ser1, stronger effect = lower value 0.994 | locus YOR231W, strain MKK1, stronger effect = lower value 1.05 | locus YOR265W, strain rbl2, stronger effect = lower value 1 | locus YOR270C, strain vph1, stronger effect = lower value 0.976 | locus YOR290C, strain snf2, stronger effect = lower value 0.977 | locus YOR316C, strain cot1, stronger effect = lower value 1.01 | locus YPL051W, strain arl3, stronger effect = lower value 0.987 | locus YPL078C, strain atp4, stronger effect = lower value 0.981 | locus YPL106C, strain sse1, stronger effect = lower value 0.97 | locus YPL240C, strain hsp82, stronger effect = lower value 1 | [10] 1.01 | locus YPL256C, strain CLN2, stronger effect = lower value 1.04 | locus YPR119W, strain clb2, stronger effect = lower value 1 | locus YPR141C, strain kar3, stronger effect = lower value 1 | locus YPR163C, strain tif3, stronger effect = lower value 1.01 | locus YPR167C, strain met16, stronger effect = lower value 1.03 | strain wtn01, stronger effect = lower value 0.984

Cc1cc(S(=O)(=O)NCCNc2nccc(C(F)(F)F)n2)c(C)cc1Cl
inactive: locus YAL013W, strain DEP1, stronger effect = lower value 1.01 | [1] 1.02 | locus YCL061C, strain MRC1, stronger effect = lower value 1.01 | [2] 1.01 | locus YDL134C, strain PPH21, stronger effect = lower value 0.998 | [3] 0.933 | locus YEL061C, strain CIN8, stronger effect = lower value 1.02 | locus YGR078C, strain PAC10, stronger effect = lower value 1 | locus YGR229C, strain SMI1, stronger effect = lower value 1.02 | [4] 0.957 | locus YHR087W, strain rtc3, stronger effect = lower value 1.01 | [5] 1.01 | [6] 1 | [7] 0.991 | locus YLR058C, strain SHM2 (second series), stronger effect = lower value 1.02 | locus YLR085C, strain ARP6, stronger effect = lower value 1.01 | [8] 1.01 | locus YML094W, strain GIM5, stronger effect = lower value 0.992 | locus YMR219W, strain ESC1, stronger effect = lower value 1.01 | [11] 0.921 | locus YNL153C, strain GIM3, stronger effect = lower value 1.02 | locus YNL298W, strain CLA4 (second series), stronger effect = lower value 0.982 | locus YNL322C, strain KRE1, stronger effect = lower value 1.01 | locus YNR030W, strain Alg12, stronger effect = lower value 1.02 | locus YOL006C, strain TOP1, stronger effect = lower value 1.02 | [12] 1.01 | [10] 1.06 | locus YPR135W, strain CTF4, stronger effect = lower value 0.966

O=C(O)c1cc(=O)cc(C(=O)O)[nH]1
inactive: locus YAL040C, strain CLN3, stronger effect = lower value 1.02 | locus YCL061C, strain MRC1 (second series), stronger effect = lower value 1.01 | locus YER002W, strain NOP16, stronger effect = lower value 1.04 | [11] 0.998 | [9] 1.01 | locus YNL175C, strain NOP13, stronger effect = lower value 0.999 | locus YNL197C, strain WHI3, stronger effect = lower value 1.03 | locus YNL224C, strain SQS1, stronger effect = lower value 1.01 | locus YOR083W, strain WHI5 (second series), stronger effect = lower value 1.02 | [12] 1.01
